An excerpt weighted towards active compounds, which were near 1.6% of everything screened.
PfHsp40 rescue = compounds rescuing yeast from Plasmodium falciparum HSP40 toxicity; 340,000 compounds, 0.68% hits; AID 504582; growth rescue, % at 12.5 µM; S. cerevisiae expressing PfHsp40, growth rescue, ATP luminescence; in the data active = growth rescue above about 28%, passing the limit was not always enough;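 also: yeast W303a lacking pdr1 and pdr3 grown in galactose medium; growth measured after three days at 30 °C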
BJeLR lethal = BJeLR cell viability loss; BJeLR (HRASV12) viability, CellTiter-Glo ATP luminescence, 48 h; inhibition, % (concentration not given with the values); 300,000 compounds, 0.17% hits; AID 1554; in the data active = inhibition above about 50%
CCHF vOTU inh = CCHFV vOTU protease inhibition; Pep-AMC fluorescence; inhibition, % at 11.5 µM; 370,000 compounds, 0.55% hits; AID 651958; in the data active = inhibition above about 30%; also: 0% = vehicle wells with enzyme and 100% = no enzyme wells
Sa ugtP lethal = compounds lethal to S. aureus RN4220 ugtP deletion mutant; OD600 growth, 16 h; growth inhibition, % (concentration not given with the values); 330,000 compounds, 0.54% hits; AID 1259309; in the data active = growth inhibition above about 68%;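 also: plate controls were untreated wells for no effect and antibiotic for full effect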
RN4220 kill = S. aureus RN4220 growth inhibition; OD600, 16 h; inhibition, % (no concentration beside the values); 330,000 compounds, 0.33% hits; in the data active = inhibition above about 85%;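 also: plate controls were untreated cells for no effect and reference antibiotic for full effect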
An asterisk follows results filed as active; / = no result given.

SMILES	PfHsp40 rescue	BJeLR lethal	CCHF vOTU inh	Sa ugtP lethal	RN4220 kill
CS(=O)(=O)/C(C#N)=C/c1cccn1S(=O)(=O)c1ccccc1	-0.9	-5.3	6.4	3.5	6.7
O=C(COc1ccccc1-c1ccccc1)NN=Cc1ccccn1	/	/	/	1.8	-0.8
Cc1ccc(S(=O)(=O)Nc2ccc3c4c(cccc24)CC3)c(C)c1	0.8	27.6	-1.9	7.5	14.6
CC1CCCCN1S(=O)(=O)c1ccc(C(=O)Nc2nnc(C3CC3)o2)cc1 (stereo not drawn)	-0.3	-7.4	-4.2	21.6	50.8
CC(C)c1cc(C(=O)OCC(=O)NC(=O)NCc2ccco2)c(O)c(C(C)C)c1	-0.3	3.9	28.2	93.6*	-7.4
O=C1CCc2ccccc2N1	-1.3	1.7	2.4	5.7	11.1
O=C(C[n+]1cc(-c2ccc(Cl)cc2)n2c1CCC2)N1c2ccccc2Sc2ccccc21	2.3	1.4	13.5	-13.5	10.6
CCOc1ccc(C=NOCC(=O)Nc2cc(C)on2)cc1	/	/	/	12.4	2.7
[O-]C(=C(C(=S)Nc1cccc2ccccc12)[n+]1ccccc1)c1ccc2c(c1)OCCO2	35.1*	/	/	18.0	4.4
CC(C)(C)n1nc(Cc2cccc3ccccc23)c2c(N)ncnc21	551.6*	8.9	-3.2	-0.7	1.9
O=C(O)COc1ccc(C=NNC(=O)Cc2ccc(Cl)cc2)cc1	/	/	/	3.4	4.9
CCSc1nc(O)cc(=O)[nH]1	-0.1	2.5	-10.8	/	/
CC1(C)c2ccccc2-n2c1cc1oc(=O)cc(O)c1c2=O	59.7*	-4.0	17.0	/	/
Cc1ccc(-c2nn(CC(=O)NCc3cc(-c4nn(C)c(=O)c5ccccc45)ccc3C)c(=O)c3ccccc23)cc1	-0.6	125.2*	7.1	-6.4	0.6
Cc1cc(C(=O)N/N=C/c2ccc([N+](=O)[O-])cc2)c2ccccc2n1	0.4	-3.9	3.2	/	/
Cc1ccc(-n2nc(C(=O)N3CCOCC3)cc2-c2ccc(Cl)cc2)cc1	0.4	1.5	2.9	92.0*	-3.4
O=C(O)/C(=C\c1ccc(F)cc1)c1ccc(-c2ccccc2)cc1	512.0*	2.2	24.8	3.2	10.0
NC(=S)N/N=C/c1coc2cc(Br)ccc2c1=O	-0.3	2.9	8.6	/	/
CC1=NN(C(N)=S)C(=O)C1N=Nc1cccc2ccccc12 (stereo not drawn)	/	6.5	/	/	/
CCn1cc(C(=O)O)c(=O)c2cc(F)c(N3CCN(S(=O)(=O)c4ccc(NC(=O)OC)cc4)CC3)cc21	1.2	-6.5	-12.6	99.8*	97.1*
CCN1/C(=C/C=C/C=C/c2sc3ccccc3[n+]2CC)Sc2ccccc21	/	69.5*	/	/	/
CCc1sc(C(=O)Nc2nccs2)cc1C	4.1	-11.4	-3.0	-1.8	-1.5
COc1cc(C=NO)ccc1OCc1ccc([N+](=O)[O-])cc1	/	/	/	0.0	-0.2
O=c1[nH]c(=O)n([C@H]2C[C@H](O)[C@@H](CO)O2)cc1I	75.9*	/	0.7	/	/
COc1ccc(NS(=O)(=O)c2ccc(NC(=O)c3ccc(CN4CCOCC4)cc3)cc2)cc1	49.9*	6.3	1.4	0.5	-3.6
SMILES	PfHsp40 rescue	BJeLR lethal	CCHF vOTU inh	Sa ugtP lethal	RN4220 kill
Oc1cccc(/C=N/N(Cc2ccccc2)c2ccccc2)c1	345.1*	-10.4	5.2	/	/
COc1cc(C=CC(=O)O)cc(S(=O)(=O)NCCO)c1OC	/	/	/	6.1	6.3
CCn1c2ccc(Cl)cc2c2nc3ccccc3nc21	/	6.9	5.7	25.0	-4.8
COc1ccc(Cl)cc1NC(=O)C(=O)NN=Cc1cc(C)n(-c2ccc(C)cc2)c1C	/	/	/	-17.6	-1.2
CCN(CCO)C1CC(=O)N(c2ccccc2C)C1=O (stereo not drawn)	75.0*	6.0	/	2.4	5.8
CCCCN(C)C(=O)c1ccc(Nc2nc(C(N)CCc3ccccc3)cs2)nc1 (stereo not drawn)	/	/	25.1	/	/
CCOC(=O)C1=CN(Cc2cccc(Br)c2)S(=O)(=O)N(C)C1C (stereo not drawn)	39.6*	/	3.3	9.6	5.8
Oc1ccccc1-c1cc(-c2cccc(F)c2)n[nH]1	193.0*	7.6	2.2	-1.8	-6.9
NC(N)=NS(=O)(=O)c1ccc(NC(=S)NC(=O)Cc2ccc(Cl)cc2)cc1	0.7	-2.1	-9.8	88.4*	3.8
Cc1ccc(OCC(=O)N/N=C\c2c(C)[nH]n(-c3ccccc3)c2=O)c([N+](=O)[O-])c1	154.8*	3.9	-5.6	/	/
CCN(CC)c1ccc(C=NNC(=O)CC(C)C)cc1	/	/	/	7.6	7.8
CCOC(=O)NNc1ccc2nonc2c1[N+](=O)[O-]	123.9*	-3.4	/	/	/
Fc1ccc2cnc(-c3ccccc3)c(-c3ccc(C(F)(F)F)cc3)c2c1	0.9	/	4.3	-7.2	-2.4
O=[N+]([O-])c1ccc(N=Nc2ncc[nH]2)cc1	84.5*	74.2*	14.1	9.9	19.2
Cc1ccc(S(=O)(=O)Oc2ccc(C=NNC(=O)c3nn(C)cc3Cl)cc2)cc1	/	/	/	12.1	1.5
COc1cc(OC)c(C=NNC(=O)COc2cccc3cccnc23)c(OC)c1	/	/	/	16.2	2.8
O=C(CCl)N(c1ccccc1)c1c[nH]c2ccccc12	7.6	-11.0	0.9	90.4*	91.1
CSc1ccc(CN(C)CC(=O)Nc2ccc(C)cc2Br)cc1	-0.6	11.8	9.4	89.5*	8.3
OCC[C@@H]1C[C@@H](O)[C@H](O)[C@@]2(Cc3ccccc3CO2)O1	45.6*	9.6	0.3	/	/
Oc1ccc(C=NNc2ccnc3cc(Cl)ccc23)c(O)c1	/	/	/	10.4	9.7
O=[N+]([O-])c1ccccc1-c1cc(-c2cc(Cl)ccc2O)n[nH]1	144.5*	2.7	11.0	5.9	-9.6
CCn1cc(C(=O)O)c(=O)c2cnc(N3CCN(C(=S)NC(=O)c4ccccc4Cl)CC3)nc21	/	13.5	/	94.3*	98.5*
C=C[C@]12CC[C@H](OC(C)=O)CC1=CCC1C2CC[C@@]2(C)C1CCC21OCCO1 (stereo partly drawn)	1.8	/	11.0	92.3*	-5.1
COc1ccc(C(C(=O)NC2CCCCC2)N(C(=O)CCl)c2ccc(C)cc2)cc1 (stereo not drawn)	-0.6	135.2*	1.2	1.0	7.4
O=[N+]([O-])/C=C/c1cn(Cc2ccc(Cl)cc2)c2ccccc12	-1.3	2.6	13.3	77.1	90.2*
O=C(c1ccc(C(=O)N2CCCc3ccccc32)s1)N1CCCc2ccccc21	50.8*	1.9	-3.8	-10.0	2.3
O=C1OC(c2ccccc2)(c2ccc3cc(O)ccc3c2)c2ccccc21 (stereo not drawn)	4.9	/	4.8	92.9*	-17.7
Cc1ccc(C(C)C)c(OCC(=O)c2c(O)c3ccccc3oc2=O)c1	3.1	5.4	-0.3	86.0*	86.0*
CCn1cc(C(=O)O)c(=O)c2cc(F)c(N3CCN(C(=S)Nc4ccccc4OC)CC3)cc21	1.1	8.8	-13.3	99.4*	99.1*
O=C(NCc1ccc2c(c1)OCO2)c1cccc(C(=O)NCc2ccc3c(c2)OCO3)c1	-0.9	2.4	-0.2	9.8	2.8

Screening data deposited in PubChem by several laboratories.
